Source: article PMC10726135, “HNF4α isoforms regulate the circadian balance between carbohydrate and lipid metabolism in the liver”
Whole data set: some 18,000 sequences, median “log2 normalized intensity” near 0.39, cut for the highest 2% near 6.6. This is one part of a sample in which the highest values are shown more often than they occur.

These sequences were tested against T1, HNF4alpha2 (COS-7 nuclear extract) (Homo sapiens, UniProt P41235 1-474) (assay: protein-binding microarray; COS-7 nuclear extract on double-stranded Agilent 4x180k PBM; binding buffer, salt, pH and temperature not given in the material; high values mean tight binding). Conditions: chain copies: 2; label: 3' end of strand 1 on the slide; dsDNA, one strand shown.
T1 sequence: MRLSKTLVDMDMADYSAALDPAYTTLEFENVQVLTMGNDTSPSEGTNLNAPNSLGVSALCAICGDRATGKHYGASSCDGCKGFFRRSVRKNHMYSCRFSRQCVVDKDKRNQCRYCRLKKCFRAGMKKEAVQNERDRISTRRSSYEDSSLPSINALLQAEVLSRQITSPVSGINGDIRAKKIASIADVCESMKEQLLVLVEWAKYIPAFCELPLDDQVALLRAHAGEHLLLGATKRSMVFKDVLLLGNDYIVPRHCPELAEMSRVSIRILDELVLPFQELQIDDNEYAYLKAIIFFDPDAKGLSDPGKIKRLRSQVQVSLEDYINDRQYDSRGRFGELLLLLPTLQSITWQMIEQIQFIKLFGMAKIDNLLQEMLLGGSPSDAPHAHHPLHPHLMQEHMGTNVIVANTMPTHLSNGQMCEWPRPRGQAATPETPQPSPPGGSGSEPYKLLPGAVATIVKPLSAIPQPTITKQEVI
Outline: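 Nuclear extracts of COS-7 cells transiently transfected with a human HNF4α isoform were applied to a custom Agilent SurePrint G3 4x180k array bearing ~44,000 double-stranded ~60-nt test sequences, each in quadruplicate. The bound protein was imaged on an Agilent G2565CA scanner at 2-µm resolution. Binding signal is the normalized, background-corrected gProcessedSignal from Agilent software.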

Sequence | binding signal [log2 normalized intensity]
TCCAAAATACGACCTTTGGACAGGGTGACGGCCTAGGGAGATTAGAGTATCGGTCGA | 6.8
CATTTTACAGTGCCATTTATCAGTGATTTCGCCTAGGGAGATTAGAGTATCGGTCGA | 0.854
GTTATCTATGGAACATGGACTTTGAACCTCGCCTAGGGAGATTAGAGTATCGGTCGA | 10.3
GACCTTTGCCCTCTGGCCCTTAAAGGCTTTGCCTAGGGAGATTAGAGTATCGGTCGA | 6.99
TGGGCCCACAGATGATCAAAGGTCAGTCTTGCCTAGGGAGATTAGAGTATCGGTCGA | 6.53
GAGAGAATGACCCTTGCTTGACCCATTATGGCCTAGGGAGATTAGAGTATCGGTCGA | 2.36
CTGGGATGAGATACCCATTCACATGACCTTGCCTAGGGAGATTAGAGTATCGGTCGA | 3.29
TGCCTTTGATCAGGGACCTTTGTTCCTTTAGCCTAGGGAGATTAGAGTATCGGTCGA | 4.43
GGGAAGCAGTGAGGGTGGGTTCAAAGGTCAGCCTAGGGAGATTAGAGTATCGGTCGA | 8.24
ATGTTAGTCTTGAGTCCCAAAGTCCAAAGGGCCTAGGGAGATTAGAGTATCGGTCGA | 5.42
AGAATGAGACCTGCTAGGCTGCATTCTCTGGCCTAGGGAGATTAGAGTATCGGTCGA | -0.977
ATTCTTTGCCATGACCTTTGAAGCCCAGAAGCCTAGGGAGATTAGAGTATCGGTCGA | 4.66
GAATCACTCACTGACCTCTTTTGGATTTTTGCCTAGGGAGATTAGAGTATCGGTCGA | 1.73
TTGCACTGCTCAGGGTGGGGTCTCGCTGCTGCCTAGGGAGATTAGAGTATCGGTCGA | -0.755
CAAAGGACATTTCTAAAAATAGCCTTACTTGCCTAGGGAGATTAGAGTATCGGTCGA | -0.901
CCCCACCCCCACTGCCTGACCCCAAGTAATGCCTAGGGAGATTAGAGTATCGGTCGA | 6.98
GTAAACACAGACTTTGGAATCACAATGATAGCCTAGGGAGATTAGAGTATCGGTCGA | 1.97
GACTGACCTTTGATCATTTGAGGGTGACACGCCTAGGGAGATTAGAGTATCGGTCGA | 5.65
TGGTGCCCTCTGAGTGTTTGACCTTTCACCGCCTAGGGAGATTAGAGTATCGGTCGA | 7.66
AGAACCTGCCCATGACCTTTGGACTGTGACGCCTAGGGAGATTAGAGTATCGGTCGA | 9.54
CTCTGTGCTCCCAGTTCCCTCATTAGTAACGCCTAGGGAGATTAGAGTATCGGTCGA | 1.33
AAGAGCCAAAATGTGTTAGGCAAGCAAACTGCCTAGGGAGATTAGAGTATCGGTCGA | -0.953
GAAATGGTGGACTTTGTAGCTCAAACAGTCGCCTAGGGAGATTAGAGTATCGGTCGA | 3.13

Sequence | binding signal [log2 normalized intensity]
TTTCTGTAAAGCTTTATTTTGGGGCTGTATGCCTAGGGAGATTAGAGTATCGGTCGA | 0.324
ATTTCTGTTGTTGATTTAACATTTGTGATCGCCTAGGGAGATTAGAGTATCGGTCGA | 1.92
AAAAGGATGCTAGGTTTGTGAGTCCAAAGGGCCTAGGGAGATTAGAGTATCGGTCGA | 4.16
TGGCTAAGACAGGGGCTATTTCTGACCTTTGCCTAGGGAGATTAGAGTATCGGTCGA | 6.5
TGTCACACTGGCCTTTGCCCTCGCTGGCGGGCCTAGGGAGATTAGAGTATCGGTCGA | 4.25
ATTGGGTCCACACATTCCTAGACCTTTGACGCCTAGGGAGATTAGAGTATCGGTCGA | 3.26
CCTCTGTCTCTCAGGCACAGCTCGACCTTTGCCTAGGGAGATTAGAGTATCGGTCGA | 5.94
CACATGCTATTATTTTCCATCAGTGGACTTGCCTAGGGAGATTAGAGTATCGGTCGA | 3.5
TACTTTGCTTCCAAGTTATGCAGACCTTTGGCCTAGGGAGATTAGAGTATCGGTCGA | 2.14
GGTCAACACAATCTGATAGTTGATTGATTGGCCTAGGGAGATTAGAGTATCGGTCGA | 0.627
ACCCCACGGACTTAAATTGTGCTGTGTCAGGCCTAGGGAGATTAGAGTATCGGTCGA | 1.49
ATCCTTCTTGACCAGGCAAGCTTGACCTTTGCCTAGGGAGATTAGAGTATCGGTCGA | 7.07
TCTCTCTCTCTTTCTTCCCCCACTCCAAGTGCCTAGGGAGATTAGAGTATCGGTCGA | 5.09
TGACCTTTGCTCCAGTTCCCAATAATTTCCGCCTAGGGAGATTAGAGTATCGGTCGA | 4.46
AACTTCTTATCACTTGGTGGACATGGTTCAGCCTAGGGAGATTAGAGTATCGGTCGA | 2.02
AACTCTCAGTTTGGCTCTTATGTCCCTCCTGCCTAGGGAGATTAGAGTATCGGTCGA | 1.35
GGGCAGCCCGTGTGGGCGGGTGCAGCTTCCGCCTAGGGAGATTAGAGTATCGGTCGA | -0.675
TAACAGGATTTTTGCTGAAGACAGGCCAGGGCCTAGGGAGATTAGAGTATCGGTCGA | -0.417
TACTGAAAATGACCTTTGTTCCCTGCACTTGCCTAGGGAGATTAGAGTATCGGTCGA | 7.15
AAGGAGCTTGGGAAGACAGATGTGATATTCGCCTAGGGAGATTAGAGTATCGGTCGA | -0.781
TGGACATTGGCCCTTTGACCTTTAATCAAGGCCTAGGGAGATTAGAGTATCGGTCGA | 6.47
ATCTTTGACCTGGAGCATGACCCTTTGCAGGCCTAGGGAGATTAGAGTATCGGTCGA | 2.68
CACACACACACAGCATTCCATTCATTTTAGGCCTAGGGAGATTAGAGTATCGGTCGA | -0.727
